3T3 cytotox: NIH 3T3 cell cytotoxicity | NIH 3T3 viability, CellTiter-Glo ATP luminescence, 48-72 h | Potency, µM (doses to about 96.7 µM), inactives show top-dose activity change, negative = cytotoxicity, actives largely listed as inhibitors | 4.3% of 94,000 active | AID 1345082; note: nearly all actives have a fitted effect of over 55% in size
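Cells were seeded at 400 per well, treated with pin-transferred compound, and kept 48 or 72 hr at 37 °C before CellTiter-Glo addition and luminescence imaging of cellular ATP.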
Luciferase inh: Photinus pyralis luciferase inhibition; purified P. pyralis luciferase, luminescence, biochemical; Potency, µM (highest dose often 115 µM), actives largely listed as inhibitors; 2.5% of 76,000 active; AID 1347043; note: nearly all actives have a fitted effect of over 65% in size
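Cell-free enzyme assay, 10nM P. pyralis luciferase, luciferin and ATP each at 10uM. Inhibition profiled over a 6-point titration, read as luminescence.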
HEK293 tox: cytotoxic compounds in HEK 293 cells. AID 1345083. HEK 293 viability, ATP luminescence (CellTiter-Glo), 48-72 h. 6.6% of 94,000 active. Potency, µM (doses to about 115 µM), without a hit: at the top dose activity change, negative = cytotoxicity, most hits filed as inhibitors; note: nearly all actives have a fitted effect of over 60% in size
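HEK 293 cells at 250 cells/well were exposed to compounds by pintool transfer for 48 or 72 hr at 37 degree Celsius, 5% CO2. Viability was read as ATP-coupled luminescence with CellTiter-Glo after 10 min at room temperature.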
GPT2 inhibitor: inhibitors of human GPT2 alanine aminotransferase; Q8TD30; Recombinant GPT2, coupled pyruvate oxidase/HRP Amplex Red fluorescence; Potency, µM (titrated, usually from 57.7 µM), for inactives: at the highest dose activity change, negative = inhibition, hits mostly inhibitors; 0.25% of 100,000 active; note: nearly all actives have a fitted effect of over 60% in size
Target sequence (Q8TD30 whole entry, looked up): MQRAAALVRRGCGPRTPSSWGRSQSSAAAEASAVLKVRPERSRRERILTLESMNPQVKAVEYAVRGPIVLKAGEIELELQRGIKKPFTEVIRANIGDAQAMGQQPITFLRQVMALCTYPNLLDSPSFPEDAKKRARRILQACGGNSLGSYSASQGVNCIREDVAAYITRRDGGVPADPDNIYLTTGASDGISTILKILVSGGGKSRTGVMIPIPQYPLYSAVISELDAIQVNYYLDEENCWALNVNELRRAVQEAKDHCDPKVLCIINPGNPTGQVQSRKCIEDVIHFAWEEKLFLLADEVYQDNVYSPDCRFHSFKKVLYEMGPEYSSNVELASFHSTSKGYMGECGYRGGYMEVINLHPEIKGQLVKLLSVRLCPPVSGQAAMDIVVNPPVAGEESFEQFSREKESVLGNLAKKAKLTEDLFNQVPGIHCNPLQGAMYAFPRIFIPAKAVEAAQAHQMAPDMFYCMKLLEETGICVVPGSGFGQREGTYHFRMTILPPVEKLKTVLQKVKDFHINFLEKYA
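GPT2 10ng/uL, a-KG 250uM, L-Ala 2mM, HEPES pH7.5 + 0.0001% Tween; 30 min RT. Then Amplex mix (PO/HRP/ThPP), 30 min RT dark, fluorescence. AOA 50uM used as positive control.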
NPR1 antag: human Npr1 receptor antagonism | HEK293 hNpr1 GloSensor cGMP, ANP-stimulated luminescence | Potency, µM (top dose mostly 46.3 µM), for inactives: at the top dose activity change, negative = inhibition, most hits filed as inhibitors | 1.6% of 76,000 active | AID 1347048; calls by dose curve; note: nearly all actives have a fitted effect of over 60% in size
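Compound pre-incubated 30 min at room temperature on GloSensor-loaded HEK293 cells stably carrying hNpr1 and the pGS-40F cGMP biosensor. Stimulation uses hNppA at 0.1 nM final; luminescence is taken at baseline and 20 min post-agonist.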
Numbers without * were called inactive; i = inactive; ? = inconclusive; · = no result given; [ ] = remark or other dose. Most compounds without a hit are left out; they make up all but 10% or so of the library. Unless noted, calls come from the whole dose curve; as a rule, active = well fitted curve in the direction sought with a large enough effect; inconclusive = small, poorly fitted or top-dose-only effect, or another doubt; inactive = no such curve, though single readings can be large; an effect the other way counts as inactive or inconclusive. % is set by controls: 0 for no effect and ±100 for the full control effect; potency is the fitted concentration of half-maximal effect.

SMILES | 3T3 cytotox | Luciferase inh | HEK293 tox | GPT2 inhibitor | NPR1 antag
COC(=O)[C@@H]1CCCN1c1ccc(-c2nc(-c3ccccc3F)no2)cn1 | ? | ? | 40µM* | -29% | 14µM*
O=C(c1ccncc1)N1CCN(c2ccc3nnc(-c4ccccc4)n3n2)CC1 | -8% | · | -5% | · | ·
O=C(C[C@@H]1CCNC[C@@H]1Cc1cc(CSc2ccccc2)on1)N1CCN(c2ccccc2)CC1 | 25µM* | i | ? | -2% | -19%
CN(C)CCNC(=O)c1ccc(-c2ccc(N3CCCCCC3)nc2)cc1 | 18µM* | ? | 32µM* | i | -2%
CCCN1CCC2(CCN(C(=O)c3ccc(OC)cc3)CC2)Oc2ccccc21 | ? | i | 45µM* | -4% | 0%
O=C(CC[C@@H]1CNC(=O)[C@@H]2C[C@H](NCc3ccccn3)CN12)NCc1ccccc1 | 56µM* | i | 71µM* | 1%[88.5 µM] | 0%[70.6 µM]
C#CCNC(=O)C[C@@H]1C[C@@H](C(C)C)[C@H](CNS(=O)(=O)Cc2ccccc2)C=C1C | ? | i | -24%[172 µM] | -5%[88.5 µM] | 0%[70.6 µM]
c1ccc2sc(SSc3nc4ccccc4s3)nc2c1 | · | · | · | 4%[27.3 µM] | ·
COc1cc(OC)c(CNC(=O)c2c(C)noc2-c2cccs2)c(OC)c1 | ? | i | 79µM* | -2% | -3%
Cc1ccc(-c2cc3c(=O)n(CCNC(=O)c4ccc(F)cc4)ccn3n2)c(C)c1 | -26% | ? | ? | i | ?
COc1ccc(C(=O)N2C[C@@H](F)[C@@H](OCc3nc4ccccc4o3)C2)cc1 | -30%[174 µM] | i | 100µM* | -13%[88.5 µM] | 0%[70.6 µM]
Cc1ccc(NC(=O)C2CCCN(c3ccnc4ccnn34)C2)cc1 (stereo not given) | ? | · | 35µM* | -18% | ·
Cc1cc(-c2cc3c(cn2)CN(Cc2ccc4[nH]ccc4c2)CCN3)ccn1 | ? | 45µM* | 71µM* | -10%[88.5 µM] | ?
O=C(NCc1cccc(C(F)(F)F)c1)c1nc2sccn2c1-c1ccncc1 | ? | · | ? | -10% | ·
COc1ccc(NC(=O)Cn2c(C)cc3nc4n(c(=O)c32)CCCCC4)c(OC)c1 | -7% | i | -3% | i | -13%
Cc1noc(C)c1[S+](=O)([O-])N1CCCC2(CC(c3cccc(C(F)(F)F)c3)=NO2)C1 (stereo not given) | -13% | i | 35µM* | -8% | -15%
O=C(NC1CCCc2c1[nH]c1ccc(F)cc21)c1ccncc1 (stereo not given) | ? | i | ? | ? | -19%
COc1nc2nc(CCc3ccccc3)n(C)c2cc1-c1cccc(CO)c1 | ? | 71µM* | ? | -4%[88.5 µM] | -2%[70.6 µM]
O[C@@H]1CO[C@H]2[C@@H]1OC[C@@H]2n1cc(-c2ccccc2)nn1 | -10%[230 µM] | i | ? | -17%[88.5 µM] | -9%[70.6 µM]
O=C(N1CCCC(n2cc(-c3nc(-c4ccccc4)no3)nn2)C1)C1(c2ccccc2)CC1 (stereo not given) | ? | ? | 45µM* | 2% | 14µM*
O[C@H]1[C@H](NCc2ccccc2)[C@H]2CO[C@H](O2)[C@@H]1N1CCC(Cc2ccccc2)CC1 | ? | i | ? | -7%[88.5 µM] | 1%[70.6 µM]
Cc1ccccc1NC(=O)N1CCCC(Cn2cnc3cccnc32)C1 (stereo not given) | -3% | i | 5% | i | -3%
COc1ccc(-c2cc(C[C@@H]3CC[C@H](O)[C@@H](CNCc4cccc(Cl)c4)O3)no2)cc1 | ? | 50µM* | 28µM* | ? | ?
O=C(NCc1ccncc1)c1nc2c(o1)CCN(Cc1ccccc1F)CC2 | -26%[138 µM] | i | ? | 1%[88.5 µM] | ?
COCCNC(=O)[C@H]1C[C@H](Oc2ccccc2)CN1C(=O)NC(C)C | -21% | i | -5% | i | ?
N#Cc1cccc(CN2CC[C@@H]3OCC(=O)N(Cc4c[nH]c5ccccc45)[C@H]3CC2)c1 | ? | i | 100µM* | 2%[88.5 µM] | -9%[70.6 µM]
OC[C@@H]1CNC[C@H]1C1CCN(Cc2cccc(C(F)(F)F)c2)CC1 | ? | i | 79µM* | i | 7%
CC1(C(=O)N2CCC(c3ccccc3)CC2)COCc2cnc(Nc3ccccc3)nc21 (stereo not given) | 45µM* | i | 63µM* | -20%[88.5 µM] | ?

Screening results as filed in PubChem.
